Article doi:10.1101/2024.03.05.583629

biological target: pT7_6His-AlfaTag-HOXD13 (human, UniProt P35453 263-343); assay: PADIT-seq; settings: dsDNA, one strand shown
Sequence (P35453 263-343): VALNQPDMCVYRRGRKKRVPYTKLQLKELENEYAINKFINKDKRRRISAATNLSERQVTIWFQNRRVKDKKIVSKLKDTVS

Row | Sequence | binding signal [log2FC]
1 | CTCGAGGATATCAAGATCTGGCCTCGGCTAAGTAAAAGGAACCTCTAGCTAGCCGACTCACTATAGGGATAATCGCCCTGAGCAAAGACC | 0.166 ± 0.108
2 | CTCGAGGATATCAAGATCTGGCCTCGGCCTTTTATGGGGAACCTCTAGCTAGCCGACTCACTATAGGGATAATCGCCCTGAGCAAAGACC | 3.37 ± 0.0902
3 | CTCGAGGATATCAAGATCTGGCCTCGGCATTATAAAAGGAACCTCTAGCTAGCCGACTCACTATAGGGATAATCGCCCTGAGCAAAGACC | 2.37 ± 0.0729
